The record followed here is ChEMBL document CHEMBL1157539, “Thousands of chemical starting points for antimalarial lead identification” (Nature, 2010).

“And” between values parts separate entries of the source, which are not always exact repeats. Equal values may be shown once.

The assay has as its system Plasmodium falciparum. Briefly: GSK_TCMDC: Inhibition of Plasmodium falciparum 3D7 in whole red blood cells, using parasite LDH activity as an index of growth. Test compounds present at 2uM. It counts as functional.
In general, Inhibition refers to the drop in the measured response relative to a control, in per cent. High values mean a response far below the control, low ones a response near the control. Consider `Cc1ccc2c(C3=CCN(CCCCC4(C)C(=O)Nc5c(F)cccc54)CC3)c(C)[nH]c2c1` (stereo not drawn), for which the Inhibition worked out at 95%. Under `O=C(c1ccccc1)C1CC1CN1CC=C(c2c[nH]c3ccccc23)CC1` (stereo not drawn) stands 95%; under `Br.CC(Cc1ccc(CSC(C)C)cc1)NCC(O)c1cccc(Cl)c1` (stereo not drawn), 98%; under `O=P(O)(O)Oc1c(Br)cc(Br)cc1-c1cc(Br)cc(Br)c1O` [BROMOFENOFOS], 97%.

On to `CC[C@H]1CN2CC[C@@H]1C[C@H]2[C@H](O)c1cc(N2CCC(O)(c3ccccc3)CC2)nc2ccc(OC)cc12`, for which the Inhibition is on record as 100%. Under `N#Cc1c(Cl)cccc1Oc1ccc(S(=O)(=O)NC2CCC(CN3CCC(c4c[nH]c5ccccc45)CC3)CC2)cc1` (stereo not drawn) stands 85% and 100%. Under `CN1CCN(c2ccc3[nH]c(-c4ccc5[nH]c(-c6ccc(O)cc6)nc5c4)nc3c2)CC1.Cl.O` stands 99%; under `CNCCCCCCOc1ccc(CC(C)NCC(O)c2cccc(C(F)(F)F)c2)cc1.Cl` (stereo not drawn), 100%; under `CN(c1ccc(NC(=O)CCOc2ccccc2)cc1)C1CCN(Cc2cccc(O)c2)CC1.O=C(O)C(F)(F)F`, 89%. The figure for `Cc1[nH]c2ccccc2c1C1=CCN(CCCCC23CCCc4cccc(c42)NC3=O)CC1` (stereo not drawn) is 95%; for `CC(Cc1ccc(Oc2ccccc2)cc1)NCC(O)c1cccc(C(F)(F)F)c1` (stereo not drawn) it is 98%; for `C[C@H](Cc1ccc(OCCCCCCOc2ccccc2)cc1)NC[C@H](O)c1cccc(Cl)c1.Cl` it is 93%. With `O=C(/C=C/c1cc(F)c(F)cc1F)N1CCC(CN2CCC(c3c[nH]c4ccccc34)CC2)CC1`, the Inhibition stood at 93%.
